Source: PubChem BioAssay (NCATS)
Results filed as inconclusive are left out. Calls of active or inactive are those of the source. Unless noted, calls follow the shape of the dose curve; as a rule, active = well fitted curve in either direction with a large enough effect (not every such curve was filed as active); inconclusive = small, poorly fitted or top-dose-only effect, or another doubt; inactive = flat fitted curve, though single readings scatter.

Experiments:
[1] = biological target: Lysosomal acid glucosylceramidase (Homo sapiens) (UniProt P04062); assay: Glucocerebrosidase-p2 (AID 348; in the data active = potency below about 10 µM; also: potency is read from the fitted curve at half-maximal effect); conditions: purified GBA, blue fluorogenic substrate, 40 min
Method in brief: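 Compounds titrated from 0.6 nM upwards against 0.2 nM enzyme in pH 5.9 citric acid/KH2PO4, taurocholate, tween-20; blue fluorogenic substrate 80 uM, 40 min room temperature, stopped and read Ex 365/Em 440 for AC50.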

[2] = AP1 Signaling Pathway (AID 357); conditions: ME-180 AP-1-bla reporter, EGF-induced, beta-lactamase ratio, 5 h; at 7.69 µM (top of the series) unless noted; also: % is scaled to controls: 0 for no effect and ±100 for the full control effect
Method in brief: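 ME-180 cells with beta-lactamase reporter under AP-1 response element, stimulated with EC50 EGF; compounds tested in titration series, 5 h at 37 °C. CCF4 substrate added 2.5 h at room temperature; 460/530 nm emission ratio gave %activity and AC50.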

[3] = biological target: Cytochrome P450 1A2 (Homo sapiens) (UniProt P05177); assay: p450-cyp1a2 (AID 410; calls by dose curve; also: potency is read from the fitted curve at half-maximal effect;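 as to activity change, negative = inhibition: -100% = full effect of reference inhibitor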); conditions: recombinant CYP1A2, luciferin-ME demethylation, luminescence; series mostly up to 57 µM
Method in brief: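 Luminescent readout of luciferin formed from Luciferin-ME by human CYP1A2; data normalized against complete inhibition by 57 uM furafylline. Enzyme 20nM, substrate 100uM at Km, 100mM KPO4 buffer, 60 min reaction at room temperature.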

[4] = Stat Signaling Pathway (AID 446); conditions: ME-180 SIE beta-lactamase reporter, IL-6 stimulated, 5 h; at 7.69 µM (top of the series) unless noted;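 also: ME-180 cervical cancer cells given 40 pM IL-6 alongside compound; SIE-controlled beta-lactamase reporter measured as 460/530 nm FRET emission ratio; % is scaled to controls: 0 for no effect and ±100 for the full control effect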
Method in brief: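 Reporter line: ME-180 cervical carcinoma, SIE-beta-lactamase. Treatment: compound with 40 pM IL-6, 5 hrs, 37 C, in low-serum OPTI-MEM with 10 mM HEPES pH 7.3. Detection: 460/530 nm fluorescence.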

[5] = biological target: Glucocorticoid receptor (Homo sapiens) (UniProt P04150); assay: GR-EFC Redistribution (AID 451; calls by dose curve; also: potency is read from the fitted curve at half-maximal effect); conditions: CHO-K1 GR-EFC translocation, beta-gal luminescence, 2 h
Method in brief: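 CHO-K1 cells expressing nuclear EA and GR-ED fragments of b-gal; compounds titrated up to 46 uM final, 2 h at 37 C. GR nuclear translocation read as complemented b-gal luminescence after 1 h RT detection.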

[6] = biological target: Mitogen-activated protein kinase 10 (Mus musculus) (UniProt Q61831); assay: JNK3 AlphaScreen Assay (AID 530); conditions: JNK3 lysate, c-Jun phosphorylation; series mostly up to 57.1 µM;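 also: kinase came from lysate of stimulated human HepG2 cells; signal reports phosphorylation of biotinylated GST-cJun 1-79 at Ser73 with 10 µM ATP; % is scaled to controls: 0 for no effect and ±100 for the full control effect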
Method in brief: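 Pre-activated (IL-1β/TNFα) JNK3 in HepG2 lysates phosphorylates biotin-GST-cJun(1-79), 10 uM ATP; anti-phospho-cJun(Ser73) AlphaScreen read at room temperature, pH 7.6 Tris buffer. Compounds pre-incubated 15 min as titrations.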

[7] = biological target: 3',5'-cyclic-AMP phosphodiesterase 4B (Homo sapiens) (UniProt Q07343); assay: qHTS Assay for Inhibitors of PDE-IV (AID 607; active = well fitted activation curve with a large enough effect in the main read-out, with a control signal flat, not every such curve was filed as active; also: % of control where 0% means no effect); conditions: HEK293 ACTOne CNG channel cells, membrane potential fluorescence; series mostly up to 22.9 µM
Method in brief: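 Cell-based read-out of cAMP via a modified cyclic nucleotide-gated channel and membrane potential dye (535/590 nm) in HEK293 cells expressing PDE4 endogenously. Compounds tested up to 22.9 uM final; 100 uM RO 20-1724 reference.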

[8] = biological target: Cytochrome P450 3A4 (Homo sapiens) (UniProt P08684); assay: qHTS Assay for Activators of Cytochrome P450 3A4 (AID 885; active = well fitted curve in the direction sought with a large enough effect; an effect the other way counts as inactive or inconclusive; also: nearly all actives have a fitted effect of over 65% in size; also: potency is read from the fitted curve at half-maximal effect); conditions: recombinant CYP3A4, Luciferin-PPXE luminescence, 60 min; series mostly up to 57.1 µM
Method in brief: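 Signal was normalized against complete inhibition by 57 uM ketoconazole. The reaction used 20nM CYP3A4 with 25uM Luciferin-PPXE, 10-min compound preincubation and a 60-min NADPH-supported step at RT.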

[9] = qHTS Assay for Lipid Storage Modulators (AID 1519; calls by dose curve); conditions: Drosophila S3 cells, BODIPY lipid droplet/cell ratio, laser cytometry, cells loaded with oleic acid; for activity change, negative = inhibition: at 57.5 µM (top of the series)
Method in brief: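 Cells seeded at 5,000 per well were treated with compounds over a concentration series and loaded with oleic acid (400 uM, as added). Lipid droplet fluorescence (488 nm excitation, 500-530 nm channel) was read by laser-scanning cytometry and normalized to 20 uM Triacsin C.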

[10] = Primary qHTS for small molecule stabilizers of the endoplasmic reticulum resident proteome: Secreted ER Calcium Modulated Protein (SERCaMP) assay (AID 1508630; active = well fitted curve in the direction sought with a large enough effect; an effect the other way counts as inactive or inconclusive; also: % is scaled to controls: 0 for no effect and ±100 for the full control effect); conditions: SH-SY5Y GLuc-SERCaMP (Gaussia luciferase released on ER calcium loss) secretion, thapsigargin, luminescence; series mostly up to 38.4 µM
Method in brief: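 GLuc-SERCaMP-expressing SH-SY5Y cells, pretreated 16 h with compound, are challenged with thapsigargin to empty ER calcium stores; after 4 h, coelenterazine is added directly to the medium and luminescence is imaged.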

[11] = NFAT Signaling Pathway (AID 444); conditions: Jurkat NFAT-bla M1, carbachol, beta-lactamase ratio, 5 h; at 7.69 µM (top of the series) unless noted
Method in brief: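 Jurkat cells with NFAT-driven β-lactamase reporter and co-expressed M1 receptor, stimulated with carbachol (final 1 uM, ~EC50), compound titration, 5 h at 37 °C. CCF4 loaded 1 h at RT; 460/530 nm ratio gave %activity and AC50.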

[12] = biological target: Glucocorticoid receptor (Homo sapiens) (UniProt P04150); assay: GR-GFP Redistribution (AID 450;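 active = compounds whose dose series gives a full or clear partial fitted curve of increased nuclear translocation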; also: potency is read from the fitted curve at half-maximal effect); conditions: U2OS GR-GFP nuclear translocation, laser cytometry, 2 h
[13] = biological target: Ubiquitin carboxyl-terminal hydrolase 1 (Homo sapiens) (UniProt O94782); assay: Inhibitors of USP1/UAF1: Pilot qHTS (AID 504865; active = well fitted curve in the direction sought with a large enough effect; an effect the other way counts as inactive or inconclusive;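 also: rhodamine fluorescence freed from ubiquitin-rhodamine substrate followed over time; top concentration of the series differs between compounds; % is scaled to controls: 0 for no effect and ±100 for the full control effect; nearly all actives have a fitted effect of over 35% in size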); conditions: purified USP1/UAF1, Ub-rhodamine cleavage fluorescence; series mostly up to 54.9 µM
Method in brief: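 In 50mM HEPES pH 7.8 containing 0.5mM EDTA, 1mM TCEP, 0.1 mg/ml BSA and 0.01% Tween-20, 1nM USP1/UAF1 is exposed to compound for 15 min, then Ub-Rho (150nM final) is added and fluorescence is read over time.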

[14] = biological target: Cytochrome P450 2D6 (Homo sapiens) (UniProt P10635); assay: qHTS Assay for Inhibitors and Substrates of Cytochrome P450 2D6 (AID 891; active = well fitted curve in the direction sought with a large enough effect; an effect the other way counts as inactive or inconclusive; also: potency is read from the fitted curve at half-maximal effect; nearly all actives have a fitted effect of over 60% in size); conditions: recombinant CYP2D6, luciferin-ME EGE luminescence; series mostly up to 57.1 µM
Method in brief: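 Human CYP2D6 (5 nM) with 30 uM Luciferin-ME EGE (at Km) in 100 mM KPO4, compound preincubated 10 min, then NADPH regeneration system for 60 min at room temperature. Luciferin read by luminescence; normalized to 1.43 uM quinidine.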

[15] = biological target: Cytochrome P450 3A4 (Homo sapiens) (UniProt P08684); assay: qHTS Assay for Inhibitors and Substrates of Cytochrome P450 3A4 (AID 884; active = well fitted curve in the direction sought with a large enough effect; an effect the other way counts as inactive or inconclusive; also: nearly all actives have a fitted effect of over 50% in size; also: potency is read from the fitted curve at half-maximal effect); conditions: recombinant CYP3A4, Luciferin-PPXE luminescence; series mostly up to 57.1 µM
Method in brief: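 20 nM human CYP3A4 with 25 uM Luciferin-PPXE (at KM) in 200 mM KPO4, preincubated 10 min with compound; NADPH regeneration started a 60 min RT reaction. Luciferin detected by luminescence, normalized to 57 uM ketoconazole as full inhibition.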

[16] = qHTS Assay for Identification of Small Molecule Agonists for Hypoxia Response Element Signaling Pathway (AID 914; active = well fitted activation curve with a large enough effect in the signal ratio, with a control signal flat, not every such curve was filed as active; the % refers to the signal ratio; also: potency is read from the fitted curve at half-maximal effect); conditions: ME-180 (cervical carcinoma) HRE-bla reporter, beta-lactamase ratio, CoCl2, 17 h; activation: stronger effect = higher value
Method in brief: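 AC50 values come from titration-series %Activity, taken as the 460/530nm ratio of CCF4 fluorescence (excitation 405nm). CellSensor HRE-bla ME-180 cells were treated 17 hours at 37 C with compound plus an EC50 level of CoCl2.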

[17] = biological target: Dual specificity protein kinase CLK4 (Homo sapiens) (UniProt Q9HAZ1); assay: qHTS Assay for Inhibitors of CDC-like Kinase 4 (Kinase-Glo Assay) (AID 1770; active = well fitted curve in the direction sought with a large enough effect; an effect the other way counts as inactive or inconclusive; also: % is scaled to controls: 0 for no effect and ±100 for the full control effect; nearly all actives have a fitted effect of over 65% in size); conditions: recombinant Clk4, Kinase-Glo ATP depletion luminescence; series mostly up to 66.7 µM
Method in brief: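 Substrate mix (RS peptide 100 uM, ATP 1 uM) dispensed, compound pinned in, then Clk4 added to 25 nM final. Incubated 4.5 h at RT; Kinase-Glo reagent added, luminescence read after 5 min.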

[18] = biological target: Dual specificity protein kinase CLK4 (Homo sapiens) (UniProt Q9HAZ1); assay: qHTS Assay for Inhibitors of CDC-like Kinase 4 (ADP-Glo Assay) (AID 1771; active = well fitted curve in the direction sought with a large enough effect; an effect the other way counts as inactive or inconclusive; also: % is scaled to controls: 0 for no effect and ±100 for the full control effect; nearly all actives have a fitted effect of over 70% in size); conditions: recombinant CLK4, ADP-Glo luminescence; series mostly up to 80 µM
Method in brief: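 Luminescence from ADP-Glo reports ADP produced by 25 nM Clk4 acting on 100 uM RS repeat peptide with 1 uM ATP over 1 hr at room temperature; residual ATP is depleted before ADP is converted to ATP for detection.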

[19] = biological target: Cytochrome P450 2C19 (Homo sapiens) (UniProt P33261); assay: qHTS Assay for Inhibitors and Substrates of Cytochrome P450 2C19 (AID 899; active = well fitted curve in the direction sought with a large enough effect; an effect the other way counts as inactive or inconclusive; also: potency is read from the fitted curve at half-maximal effect; nearly all actives have a fitted effect of over 60% in size); conditions: recombinant CYP2C19, luciferin-H EGE luminescence; series mostly up to 57.1 µM
Method in brief: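 5 nM human CYP2C19 with 10uM Luciferin-H EGE (at KM) in 50mM KPO4, compound preincubated 10 min at 37C, then NADPH regeneration for 60 min at 37C. Luciferin read by luminescence after detection reagent; normalized to 57uM ketoconazole as full inhibition.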

[20] = biological target: Cytochrome P450 2C9 (Homo sapiens) (UniProt P11712); assay: qHTS Assay for Inhibitors and Substrates of Cytochrome P450 2C9 (AID 883; active = well fitted curve in the direction sought with a large enough effect; an effect the other way counts as inactive or inconclusive; also: % is scaled to controls: 0 for no effect and ±100 for the full control effect; nearly all actives have a fitted effect of over 60% in size); conditions: recombinant CYP2C9, luciferin-H luminescence, 60 min; series mostly up to 57.1 µM
Method in brief: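 Human CYP2C9 (10nM) with Luciferin-H at 100uM (its KM) in 25mM KPO4; compound preincubated 10 min at 37C, then NADPH regeneration for 60 min at 37C. Luciferin read by luminescence after detection reagent; normalized to 57uM sulphaphenazole as full inhibition.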

[21] = measured here: cell count channel max response
[22] = measured here: lipid channel max response

Chain of Ubiquitin carboxyl-terminal hydrolase 1 (Homo sapiens) (O94782 whole entry, looked up): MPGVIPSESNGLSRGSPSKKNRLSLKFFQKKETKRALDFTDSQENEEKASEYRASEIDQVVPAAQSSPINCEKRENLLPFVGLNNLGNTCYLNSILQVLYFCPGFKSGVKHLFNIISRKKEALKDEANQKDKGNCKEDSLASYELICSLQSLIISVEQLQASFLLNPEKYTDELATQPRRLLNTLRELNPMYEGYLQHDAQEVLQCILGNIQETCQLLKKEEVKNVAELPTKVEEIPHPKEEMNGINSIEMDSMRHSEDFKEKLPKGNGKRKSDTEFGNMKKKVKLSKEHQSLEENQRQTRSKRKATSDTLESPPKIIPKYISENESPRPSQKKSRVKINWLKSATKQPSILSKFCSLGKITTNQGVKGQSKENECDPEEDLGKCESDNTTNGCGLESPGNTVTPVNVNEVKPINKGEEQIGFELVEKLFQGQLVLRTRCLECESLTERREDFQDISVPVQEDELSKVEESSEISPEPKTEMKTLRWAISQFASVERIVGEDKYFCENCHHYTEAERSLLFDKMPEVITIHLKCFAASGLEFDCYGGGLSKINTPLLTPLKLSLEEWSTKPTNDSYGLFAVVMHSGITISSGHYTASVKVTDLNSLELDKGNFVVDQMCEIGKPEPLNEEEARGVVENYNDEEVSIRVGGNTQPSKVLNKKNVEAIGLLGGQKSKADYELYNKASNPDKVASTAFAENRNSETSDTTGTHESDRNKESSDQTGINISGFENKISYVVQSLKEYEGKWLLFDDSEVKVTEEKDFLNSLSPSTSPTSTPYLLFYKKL
Chain of Dual specificity protein kinase CLK4 (Homo sapiens) (Q9HAZ1 whole entry, looked up): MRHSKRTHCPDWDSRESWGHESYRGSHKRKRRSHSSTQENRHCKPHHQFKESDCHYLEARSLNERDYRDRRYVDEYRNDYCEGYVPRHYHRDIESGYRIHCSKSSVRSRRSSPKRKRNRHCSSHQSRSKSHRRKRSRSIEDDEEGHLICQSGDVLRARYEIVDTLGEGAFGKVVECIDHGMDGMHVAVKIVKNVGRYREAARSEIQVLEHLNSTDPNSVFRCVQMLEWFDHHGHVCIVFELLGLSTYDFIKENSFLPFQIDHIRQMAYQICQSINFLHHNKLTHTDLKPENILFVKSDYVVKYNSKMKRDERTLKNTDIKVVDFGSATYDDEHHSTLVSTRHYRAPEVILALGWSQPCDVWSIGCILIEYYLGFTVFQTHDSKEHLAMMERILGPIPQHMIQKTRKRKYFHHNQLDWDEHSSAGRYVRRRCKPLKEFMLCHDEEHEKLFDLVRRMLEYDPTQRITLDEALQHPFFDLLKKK
Chain of Lysosomal acid glucosylceramidase (Homo sapiens) (P04062 whole entry, looked up): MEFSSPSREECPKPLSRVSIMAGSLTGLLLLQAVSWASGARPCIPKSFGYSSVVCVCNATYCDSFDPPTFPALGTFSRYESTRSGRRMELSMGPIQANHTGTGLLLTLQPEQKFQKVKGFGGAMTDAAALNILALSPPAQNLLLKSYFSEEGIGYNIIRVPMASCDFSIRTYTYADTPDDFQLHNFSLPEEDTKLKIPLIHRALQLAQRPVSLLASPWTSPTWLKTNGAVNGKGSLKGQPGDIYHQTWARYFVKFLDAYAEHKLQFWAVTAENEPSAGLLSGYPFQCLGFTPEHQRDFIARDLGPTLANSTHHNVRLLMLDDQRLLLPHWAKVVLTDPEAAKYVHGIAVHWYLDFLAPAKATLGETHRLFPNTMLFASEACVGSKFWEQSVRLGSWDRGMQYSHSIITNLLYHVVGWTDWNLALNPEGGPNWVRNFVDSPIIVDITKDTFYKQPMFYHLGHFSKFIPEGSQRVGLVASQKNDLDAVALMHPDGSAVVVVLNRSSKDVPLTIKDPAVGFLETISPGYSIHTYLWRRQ
Chain of Glucocorticoid receptor (Homo sapiens) (P04150 whole entry, looked up, the tested form may be a part): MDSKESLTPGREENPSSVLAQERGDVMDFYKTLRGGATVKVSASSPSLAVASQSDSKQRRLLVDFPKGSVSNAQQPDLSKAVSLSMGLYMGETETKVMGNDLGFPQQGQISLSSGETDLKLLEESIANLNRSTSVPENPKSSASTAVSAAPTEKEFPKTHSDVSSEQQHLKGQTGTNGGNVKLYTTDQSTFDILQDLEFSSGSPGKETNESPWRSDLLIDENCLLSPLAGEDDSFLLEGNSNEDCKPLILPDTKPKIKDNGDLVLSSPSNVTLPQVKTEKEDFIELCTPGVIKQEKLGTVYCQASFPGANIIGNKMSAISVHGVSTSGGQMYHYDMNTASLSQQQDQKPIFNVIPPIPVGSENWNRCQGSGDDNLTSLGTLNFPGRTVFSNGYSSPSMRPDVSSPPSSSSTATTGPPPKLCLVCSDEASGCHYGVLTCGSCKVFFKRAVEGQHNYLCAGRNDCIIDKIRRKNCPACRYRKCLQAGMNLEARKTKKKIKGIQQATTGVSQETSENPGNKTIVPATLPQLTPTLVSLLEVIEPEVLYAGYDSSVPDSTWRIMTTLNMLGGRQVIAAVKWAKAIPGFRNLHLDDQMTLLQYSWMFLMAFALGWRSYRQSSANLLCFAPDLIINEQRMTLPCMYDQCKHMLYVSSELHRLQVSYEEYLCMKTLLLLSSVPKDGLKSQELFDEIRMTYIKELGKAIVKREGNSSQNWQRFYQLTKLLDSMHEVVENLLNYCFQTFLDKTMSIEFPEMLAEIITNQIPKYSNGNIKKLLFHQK
Chain of 3',5'-cyclic-AMP phosphodiesterase 4B (Homo sapiens) (Q07343 whole entry, looked up): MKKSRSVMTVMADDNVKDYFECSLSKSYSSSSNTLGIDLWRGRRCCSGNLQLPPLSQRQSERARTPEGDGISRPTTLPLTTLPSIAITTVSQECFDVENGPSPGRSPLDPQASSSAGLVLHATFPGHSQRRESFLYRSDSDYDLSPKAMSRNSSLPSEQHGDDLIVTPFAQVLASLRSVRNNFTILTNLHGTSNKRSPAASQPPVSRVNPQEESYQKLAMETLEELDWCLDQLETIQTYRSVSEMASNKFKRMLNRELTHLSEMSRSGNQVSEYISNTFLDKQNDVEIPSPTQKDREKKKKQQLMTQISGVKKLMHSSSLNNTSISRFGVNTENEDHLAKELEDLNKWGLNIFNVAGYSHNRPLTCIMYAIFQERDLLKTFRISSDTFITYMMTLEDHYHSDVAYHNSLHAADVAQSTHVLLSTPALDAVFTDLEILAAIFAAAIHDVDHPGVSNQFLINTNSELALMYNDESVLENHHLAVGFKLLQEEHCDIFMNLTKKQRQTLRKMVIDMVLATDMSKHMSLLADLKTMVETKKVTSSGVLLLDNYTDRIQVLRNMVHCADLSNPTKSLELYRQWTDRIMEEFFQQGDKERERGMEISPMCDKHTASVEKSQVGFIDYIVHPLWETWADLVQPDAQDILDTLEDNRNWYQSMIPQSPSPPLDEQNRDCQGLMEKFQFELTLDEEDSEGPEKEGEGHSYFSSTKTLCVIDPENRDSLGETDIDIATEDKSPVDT
Chain of Cytochrome P450 1A2 (Homo sapiens) (P05177 whole entry, looked up): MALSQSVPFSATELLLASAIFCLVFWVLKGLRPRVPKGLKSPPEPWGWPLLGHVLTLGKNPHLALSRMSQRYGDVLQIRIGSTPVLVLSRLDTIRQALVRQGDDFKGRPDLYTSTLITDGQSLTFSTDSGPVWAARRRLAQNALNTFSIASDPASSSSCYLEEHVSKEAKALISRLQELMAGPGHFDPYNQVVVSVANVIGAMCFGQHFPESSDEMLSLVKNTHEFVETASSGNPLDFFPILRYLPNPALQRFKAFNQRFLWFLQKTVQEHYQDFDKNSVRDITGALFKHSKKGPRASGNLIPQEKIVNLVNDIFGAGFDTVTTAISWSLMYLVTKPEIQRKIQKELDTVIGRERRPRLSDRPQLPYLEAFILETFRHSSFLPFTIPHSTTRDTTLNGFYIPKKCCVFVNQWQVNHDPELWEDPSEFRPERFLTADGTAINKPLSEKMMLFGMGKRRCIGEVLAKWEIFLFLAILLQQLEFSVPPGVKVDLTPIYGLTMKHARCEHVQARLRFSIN
Chain of Cytochrome P450 3A4 (Homo sapiens) (P08684 whole entry, looked up): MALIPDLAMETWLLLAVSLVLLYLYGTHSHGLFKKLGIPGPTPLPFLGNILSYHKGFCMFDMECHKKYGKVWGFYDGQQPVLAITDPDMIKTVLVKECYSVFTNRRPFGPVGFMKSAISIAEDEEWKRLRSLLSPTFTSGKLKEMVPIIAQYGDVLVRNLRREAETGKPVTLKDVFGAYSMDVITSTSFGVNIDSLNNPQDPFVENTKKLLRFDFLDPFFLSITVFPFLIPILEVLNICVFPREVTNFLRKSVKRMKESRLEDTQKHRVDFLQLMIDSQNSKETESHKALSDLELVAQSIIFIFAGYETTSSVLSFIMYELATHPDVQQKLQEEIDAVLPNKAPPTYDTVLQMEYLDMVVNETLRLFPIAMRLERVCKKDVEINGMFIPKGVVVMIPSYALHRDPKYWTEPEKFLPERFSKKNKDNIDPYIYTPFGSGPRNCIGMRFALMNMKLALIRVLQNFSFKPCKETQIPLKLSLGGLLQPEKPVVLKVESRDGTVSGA
Chain of Cytochrome P450 2D6 (Homo sapiens) (P10635 whole entry, looked up): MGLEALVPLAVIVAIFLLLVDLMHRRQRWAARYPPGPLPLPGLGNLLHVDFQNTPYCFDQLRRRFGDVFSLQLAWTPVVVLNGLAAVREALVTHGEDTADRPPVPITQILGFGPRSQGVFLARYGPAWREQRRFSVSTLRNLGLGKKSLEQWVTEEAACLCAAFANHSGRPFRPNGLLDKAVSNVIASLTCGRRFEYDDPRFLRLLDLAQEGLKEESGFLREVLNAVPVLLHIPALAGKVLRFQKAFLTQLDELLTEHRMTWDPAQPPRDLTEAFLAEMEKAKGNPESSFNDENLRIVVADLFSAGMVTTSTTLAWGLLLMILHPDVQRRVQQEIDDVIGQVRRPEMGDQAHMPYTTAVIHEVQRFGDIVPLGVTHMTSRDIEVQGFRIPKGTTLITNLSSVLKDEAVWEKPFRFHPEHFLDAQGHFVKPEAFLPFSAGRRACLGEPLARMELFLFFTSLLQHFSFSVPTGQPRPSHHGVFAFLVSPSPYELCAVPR

O=C(Nc1cccc(F)c1)N1CC[C@@]2(CCCN(C(=O)c3ccco3)C2)C1
-1.46%: max response [9, 22]
-5.34%: max response [9, 21]
active: Potency [3] 25.1 µM
inactive: Potency [1] > 11.4 µM | activity change, negative = inhibition [2] 1.78% | activity, negative = inhibition [4] 8.88% | Potency [5] > 46 µM | outcome [6] | Potency [7] | Potency [8] | activity change, negative = inhibition [9] 0.339% | Potency [10]

O=C(Oc1ccccc1)N1CCC2(CCCN(c3ccccc3)C2)CC1
inactive: Potency [1] > 11.4 µM | activity change, negative = inhibition [2] 8.28% | activity, negative = inhibition [4] 8.61% | Potency [5] > 46 µM | outcome [6] | Potency [8] | activity change, negative = inhibition [9] -26.4%
17%: max response [9, 21]
-12.6%: max response [9, 22]
active: Potency [3] 15.8 µM

Cc1noc(C)c1-c1cc(Nc2ccc(F)cc2)ncn1
inactive: Potency [1] > 11.4 µM | activity change, negative = inhibition [2] -7.8% | activity change, negative = inhibition [11] -15.1% | activity, negative = inhibition [4] 3.16% | Potency [12] > 46 µM | Potency [5] > 46 µM | outcome [6] | Potency [7] | Potency [8] | Potency [13] | Potency [10]
active: Potency [3] 0.501 µM

COc1ccccc1CN1CC[C@@]2(CCCN(C(C)=O)C2)C1
-2.53%: max response [9, 21]
inactive: Potency [1] > 11.4 µM | activity change, negative = inhibition [2] -19% | Potency [3] | activity, negative = inhibition [4] 1.39% | Potency [5] > 46 µM | outcome [6] | Potency [7] | activity change, negative = inhibition [9] 0.807% | Potency [10]
active: Potency [14] 3.16 µM
-1%: max response [9, 22]

CN1CCN(c2ncc3nc(-c4ccc(F)cc4)c(=O)n(Cc4cccs4)c3n2)CC1
inactive: Potency [1] > 11.4 µM | Potency [12] > 9.22 µM | Potency [5] > 46 µM | Potency [7] | Potency [15] | Potency [17] | Potency [18] | Potency [13] | Potency [10]
active: Potency [3] 25.1 µM | Potency [16] 3.16 µM

O=C(Oc1ccccc1)N1CCC[C@@]2(CCN(c3ncccn3)C2)C1
17.1%: max response [9, 22]
active: Potency [3] 12.6 µM | Potency [19] 2.51 µM
8.9%: max response [9, 21]
inactive: Potency [1] > 11.4 µM | activity change, negative = inhibition [2] 2.93% | activity change, negative = inhibition [11] -0.482% | activity, negative = inhibition [4] 9% | Potency [5] > 46 µM | outcome [6] | Potency [7] | Potency [8] | activity change, negative = inhibition [9] 4.5%

O=C(c1cccc(F)c1)N1CCC[C@@]2(CCN(c3ccncc3)C2)C1
active: Potency [15] 0.316 µM
inactive: Potency [1] > 11.4 µM | activity change, negative = inhibition [2] -0.222% | Potency [3] | activity change, negative = inhibition [11] -14.9% | activity, negative = inhibition [4] -5.12% | Potency [5] > 46 µM | outcome [6] | Potency [7] | Potency [8] | activity change, negative = inhibition [9] 6.94%
20%: max response [9, 21]
29.4%: max response [9, 22]

Cc1noc(C)c1-c1cc(N2CCN(C)CC2)ncn1
inactive: Potency [1] > 11.4 µM | activity change, negative = inhibition [2] 4.49% | activity change, negative = inhibition [11] -0.822% | activity, negative = inhibition [4] 7.9% | Potency [12] > 46 µM | Potency [5] > 46 µM | outcome [6] | Potency [7] | activity change, negative = inhibition [20] 31% [at 2.29 µM] | Potency [17] | Potency [18] | Potency [13]
active: Potency [3] 10 µM

O=C(c1csnn1)N1CCC2(CC1)CN(C(c1ccccc1)c1ccccc1)C2
24.2%: max response [9, 22]
inactive: Potency [1] > 11.4 µM | activity change, negative = inhibition [2] 3.92% | Potency [3] | activity change, negative = inhibition [11] -2.37% | activity, negative = inhibition [4] -0.642% | Potency [5] > 46 µM | outcome [6] | Potency [7] | activity change, negative = inhibition [9] 3.78%
active: Potency [8] 10 µM
18.7%: max response [9, 21]
